The source of these data is PubChem BioAssay (NCATS).

Where “and” joins values, the source holds several entries; their conditions need not be identical. Identical values can stand only once. Records with an inconclusive call do not appear. Values without a mark were called inactive. Calls follow the shape of the dose curve; as a rule, active = well fitted curve in the direction sought with a large enough effect; inconclusive = small, poorly fitted or top-dose-only effect, or another doubt; inactive = no such curve, though single readings can be large or run the other way. Where a SMILES comes first, the peptide text is derived from it. Bridges are numbered along the chain shown (N, C = ends).
% is scaled to controls: 0 for no effect and ±100 for the full control effect.

The assay is described as follows: qHTS Assay for Identifying Gametocytocidal Compounds (AID 743244).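 Also: actives lower the fluorescent signal which means gametocytes are killed.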 As to conditions: P. falciparum 3D7 stage III-V gametocytes, alamarBlue, 72 h; max response: stronger effect = lower value. The essentials: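 Stage III–V gametocytes of P. falciparum 3D7 were seeded at 20,000 cells/well onto pre-dispensed compounds. After 72 h, 37 °C, 5% CO2, alamarBlue was added for another 24 h.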
For orientation: qHTS replaces the single test concentration by a dilution series.
As for `C[C@H](/C=C/[C@H](C)C(C)(C)O)[C@H]1CC[C@H]2/C(=C/C=C3C[C@@H](O)C[C@H](O)C3)CCC[C@]12C`, the max response was 11.6%. For `O=P(O)(O)OC(CO)CO`, the max response was 10.5%. The result for `CCCCCCCCCCCCCCCCCC(=O)[O][Al]` reads -2.25%.

For `O=C1O[C@H]2[C@H](O)[C@@H]1OC(O)[C@H]2O` (stereo not given in full), the max response is -4.25%. The result for `CCCCCCCCCCCCCCCC(=O)OC[C@H](O)[C@H]1OC(=O)C(O)=C1O` reads 0.191%; that for `Cc1[nH]cnc1C[C@H]1CCc2c(C)c3ccccc3n2C1=O`, 6.9%; that for `CCC[C@@]1(CCc2ccccc2)CC(O)=C([C@H](CC)c2cccc(NS(=O)(=O)c3ccc(C(F)(F)F)cn3)c2)C(=O)O1`, 14.3%. As to `COCC1=C(C(=O)OC(C)OC(=O)OC(C)C)N2C(=O)[C@@H](NC(=O)/C(=N\OC)c3csc(N)n3)[C@H]2SC1` (stereo not given in full), the max response was -2.17% and -16.2%.

Turning to `COc1cc(C[C@@H]2NCCc3cc(O)c(O)cc32)cc(OC)c1OC`, the max response was -17.1%. With `O=C(O)c1cccc(/C=C2/C[C@@H]3[C@@H](/C=C/[C@@H](O)C4CCCCC4)[C@H](O)C[C@@H]3O2)c1`, the max response is -5.6%. The result for `CCN(CC)c1ccc(N=Nc2ccc(S(=O)(=O)N(C)C)cc2)c(S(=O)(=O)NCC[n+]2ccccc2)c1` reads 1.66%; that for `CCC(CN)CC(C)CCNCC(O)CNCC(C)CC(CC)CN` (stereo not given), -11%; that for `CCOC(=O)COc1ccc2c(C)c(CCN(CC)CC)c(=O)oc2c1`, 15%. With `OC(CN1CCCCC1)c1cc(-c2ccccc2)on1` (stereo not given), the max response was -4.26%. The result for `CCCC(CCC)C(N)=O` reads -4.93%.

Take `CN=C(NC)NCc1ccccc1`: the max response was 13.1%. The result for `CO[C@@H]1[C@@H](O[C@@H]2O[C@H](C)[C@@H](O[C@H]3C[C@@](C)(O)[C@@H](OC(=O)CC(C)C)[C@H](C)O3)[C@H](N(C)C)[C@H]2O)[C@@H](CC=O)C[C@@H](C)[C@@H](O)/C=C/C=C/C[C@@H](C)OC(=O)C[C@H]1O` reads 4.51% and 4.66%.

Turning to `CCCCOC(=O)C(=O)Nc1cccc(-c2nn[nH]n2)c1`, the max response was 31.5%. `CC(=O)O[C@H]1CC[C@@]2(C)C(=CC[C@@H]3[C@@H]2CC[C@]2(C)C(c4cccnc4)=CC[C@@H]32)C1`: the max response was -2.25%. The result for `CC(C)(C)NC(=O)[C@H]1CC[C@H]2[C@@H]3CC=C4C=C(C(=O)O)CC[C@]4(C)[C@H]3CC[C@]12C` reads -20.3%; that for `OCC(O)COc1ccc(Cl)cc1` (stereo not given), 3.94%; that for `CCC(=O)OCC(=O)[C@@]1(OC(=O)CC)[C@H](C)C[C@H]2[C@@H]3CCC4=CC(=O)C=C[C@]4(C)[C@@]3(F)[C@@H](O)C[C@@]21C`, -4.58%. Consider `O=C(Cn1cnnn1)N[C@@H]1C(=O)N2C(C(=O)O)=C(CSc3nncs3)CS[C@H]12`, for which the max response is 1.4% and 3.1%. The result for `CC1(C)S[C@@H]2[C@H](NC(=O)C(C(=O)Oc3ccc4c(c3)CCC4)c3ccccc3)C(=O)N2[C@H]1C(=O)O` (stereo not given in full) reads 5.21%; that for `Cc1ccccc1CNc1ncnc2c1ncn2[C@@H]1O[C@H](CO)[C@@H](O)[C@H]1O`, -9.34%; that for `C=C1CC2C3CCC4=CC(=O)C=C[C@]4(C)[C@@]3(F)[C@@H](O)C[C@]2(C)[C@@]1(O)C(=O)COC(C)=O` (stereo not given in full), -3.67%. With `C/C=C(/CC[C@@H](C)[C@H]1CC[C@H]2C3=CC[C@H]4[C@H](C)[C@@H](O)CC[C@]4(C)[C@H]3CC[C@]12C)C(C)C`, the max response was -5.29%. The result for `NCCCC[C@H](NC(=O)[C@@H]1CCCN1C(=O)[C@@H]1CSSC[C@H](NC(=O)CNC(=O)CNC(=O)CN)C(=O)N[C@@H](Cc2ccc(O)cc2)C(=O)N[C@@H](Cc2ccccc2)C(=O)N[C@@H](CCC(N)=O)C(=O)N[C@@H](CC(N)=O)C(=O)N1)C(=O)NCC(N)=O` (H-GGGCYFQNCPKG-NH2; disulfide 4-9) reads -2%. In the case of `NCCCNCCCCNC(=O)C(O)NC(=O)CCCCCCN=C(N)N` (stereo not given), the max response was -11.8%.

Consider `CC1=C(C(=O)OCCN(Cc2ccccc2)c2ccccc2)C(c2cccc([N+](=O)[O-])c2)C(P2(=O)OCC(C)(C)CO2)=C(C)N1` (stereo not given), for which the max response was 12.9%.
